Measured values reported in PubChem BioAssay AID430 (Sanford-Burnham Center for Chemical Genomics, 2006).
The campaign covered roughly 63,000 compounds. About 1,100 (1.7%) were called active. Rule as the data show it: active = cytotoxicity above about 50%; inactive = the rest. For the sample, actives were picked, then their nearest neighbours and some compounds at random. Measured potencies and affinities stand elsewhere.

Assay: cytotoxicity in HPDE-C7 cells, cell-based, fluorescence, HTS (AID 430);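 also: cells exposed to compound for 48 hours before viability readout; 0% = vehicle and 100% = reference cytotoxic drug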
Settings: HPDE-C7 pancreatic duct cells viability, at 10 µM, stronger effect = higher value

| SMILES | cytotoxicity |
| --- | --- |
| OCCNc1nc(Nc2ccccc2)nc(Nc2ccccc2)n1 | 2.2% (inactive) |
| CC(C)=C(C#N)c1nc2ccccc2s1 | -8.8% (inactive) |
| O=C(NCc1cccnc1)c1cc(-c2ccco2)on1 | 1.9% (inactive) |
| COC(=O)COc1ccc(S(=O)(=O)NCCC2=CCCCC2)cc1C | -2.4% (inactive) |
| CSc1ccc(/C=N/n2nnnc2N)cc1 | -10.4% (inactive) |
| CCOC(=O)c1c(C)c(C(=O)Nc2ccccc2)c(C)n1CC | 4.4% (inactive) |
| O=C(Nc1ccc(CN2CCOCC2)cc1)c1cc2ccccc2o1 | -0.1% (inactive) |
| O=C(NC1CCCC1)c1sc(=S)n2c1[nH]c(=O)c1ccccc12 | 79.4% (active) |
| CC1=C(C(N)=O)C(c2cccnc2)n2nc(-c3cccc(C)c3)nc2N1 (stereo not drawn) | -15.3% (inactive) |
| COC(=O)c1sc(NC(=O)c2ccco2)nc1C | -3.5% (inactive) |
| CCOc1ccc(-c2n[nH]c(C)c2Oc2ccc(OC)cc2)c(O)c1 | 5.9% (inactive) |
| O=C(Nc1cc(=O)c2ccccc2o1)N1CCCCC1 | -24.9% (inactive) |
| N#Cc1cn(CC(=O)O)c2ccccc12 | -15.5% (inactive) |
| O=C(Nc1ccccc1)N(Cc1cccs1)C1CCCC1 | -7.6% (inactive) |
| Cc1ccc2[nH]c(=O)c(CN(CCc3ccccc3)C(=O)N3CCOCC3)cc2c1 | 5.9% (inactive) |
| COc1ccccc1NC(=O)c1cc(Sc2nncn2C)nc2ccccc12 | 4.7% (inactive) |
| CC(C)CC(=O)Nc1ccc(F)c(Cl)c1 | -0.2% (inactive) |
| O=C1CC(c2cccs2)c2cc3c(cc2N1)OCO3 (stereo not drawn) | 1% (inactive) |
| O=C(CN1CCN(Cc2ccccc2)CC1)Nc1ccc(Cl)cn1 | 3.5% (inactive) |
| COc1ccc(C(=O)n2c(-c3ccco3)nc3ccccc32)cc1 | 66.4% (active) |
| N#CCC(=O)N1CCn2c1nc1ccccc12 | -11.2% (inactive) |
| Cc1ccnc(NS(=O)(=O)c2ccc(NS(=O)(=O)Cc3ccccc3)cc2)n1 | -21.7% (inactive) |
| COc1ccc(S(=O)(=O)n2nc(OC(=O)c3c(-c4ccccc4Cl)noc3C)cc2N)cc1 | 63.1% (active) |
| CCOC(=O)c1[nH]c(C)c(C(=O)NC(C)CC)c1C (stereo not drawn) | 1.4% (inactive) |
| O=C1CN(C(=O)COC(=O)COc2ccc3c(c2)CCC3)c2ccccc2N1 | 2.9% (inactive) |

| SMILES | cytotoxicity |
| --- | --- |
| Cc1cc(=O)[nH]c(SC/C=C/c2ccccc2)n1 | -13.4% (inactive) |
| COc1cccc(N2CCN(CC(=O)c3c[nH]c4ccc(OC)cc34)CC2C)c1 (stereo not drawn) | 9.5% (inactive) |
| O=C(Nc1cccnc1)c1ccc(Cl)c(S(=O)(=O)N2CCCCCC2)c1 | 12.4% (inactive) |
| O=C(Nc1ccc2c(c1)OCO2)C(c1ccccc1)N1CCCCC1 (stereo not drawn) | -14% (inactive) |
| CC1(C)CC(=O)C2=C(C1)N(c1cccc(O)c1)C1=C(C2)C(=O)CC(C)(C)C1 | 59.8% (active) |
| Cc1ccc(CNC(=O)CN2CCN(Cc3ccc(C)cc3)C2=O)cc1 | -20.9% (inactive) |
| Cc1cccc(OCc2nnc(SCC(=O)N(C(C)C)C(C)C)n2Cc2ccco2)c1C | -16% (inactive) |
| OCCN1CCN(c2ncnc3c2sc2nc(N4CCOCC4)c4c(c23)CCC4)CC1 | 35.6% (inactive) |
| O=C(CCC1CCCCC1)N1CCN(Cc2ccc3c(c2)OCO3)CC1 | -7.9% (inactive) |
| O=C(Nc1ccc(N2CCN(C(=O)c3ccco3)CC2)c(Cl)c1)c1c(F)c(F)c(F)c(F)c1F | 56% (active) |
| COc1ccc2[nH]c(=O)c(CN(C(=O)c3ccccn3)C3CCCCC3)cc2c1 | -30.2% (inactive) |
| CCCc1nn(C)c2c1C(c1cccnc1)C(C#N)=C(N)O2 (stereo not drawn) | 3.9% (inactive) |
| Cn1c(NCc2ccco2)nc2c1c(=O)n(Cc1ccc(Cl)c(Cl)c1)c(=O)n2C | 8% (inactive) |
| COc1ccc(S(=O)(=O)NCCC(=O)NCc2cccs2)cc1 | -13.7% (inactive) |
| O=C(OCCN1CCOCC1)c1cccnc1 | 0.3% (inactive) |
| O=C(COC(=O)C1(c2ccccc2F)CCCC1)NC1CCS(=O)(=O)C1 (stereo not drawn) | -14.8% (inactive) |
| Cc1ccc(S(=O)(=O)C2(C(=O)N3CCN(C4CCCCC4)CC3)CC2)cc1 | 6.1% (inactive) |
| Cc1cc(C)cc(N2CCCn3c2nc2c3c(=O)n(CC(=O)OCc3ccccc3)c(=O)n2C)c1 | 26.4% (inactive) |
| Cc1nc2ccccc2c(=O)n1NC(=O)c1ccc(F)cc1Cl | -0.2% (inactive) |
| O=C(NC1CCCCC1)c1ccc(Cn2cc(Br)cn2)o1 | -6.8% (inactive) |
| N#Cc1c(SCc2ccccc2)nc(N2CCOCC2)c2c1CCCC2 | 8.3% (inactive) |
| COc1ccc(-n2nnnc2SCC(=O)NCCc2ccc(OC)c(OC)c2)cc1 | -0.4% (inactive) |
| Fc1cccc(Cl)c1CSc1nnnn1-c1ccc2c(c1)OCO2 | 53.7% (active) |
| COc1ccccc1Oc1ccc(S(=O)(=O)Nc2cccnc2)cc1 | 51.5% (active) |
| O=C(Nc1ccc(Cl)cn1)c1cccnc1 | 13% (inactive) |

| SMILES | cytotoxicity |
| --- | --- |
| CC(C)N1CC(C(=O)Nc2nc3ccccc3s2)CC1=O (stereo not drawn) | -0.4% (inactive) |
| Cc1ccc(SC/C(O)=C(\C#N)c2nc3ccccc3n2C)cc1 | 16.2% (inactive) |
| O=C(NCCN1CCc2ccccc2C1)Nc1ccc(F)cc1 | -10.7% (inactive) |
| COC(=O)c1cc(Cc2ccc(N)c(C(=O)OC)c2)ccc1N | 1.9% (inactive) |
| CCc1nnc(NC(=O)C2CCN(c3nccc(C)n3)CC2)s1 | -2.7% (inactive) |
| CC(C)COC(=O)C(C#N)c1nc2ccccc2nc1N1CCN(Cc2ccccc2)CC1 (stereo not drawn) | -14% (inactive) |
| CCn1cc(C(=O)NC2CCCCCC2)c2cc(OC)c(OC)cc2c1=O | -1.3% (inactive) |
| CN(c1ccc(C(=O)NCc2ccco2)cc1)S(C)(=O)=O | 0.7% (inactive) |
| N#Cc1c(-c2ccco2)nc(SCC(=O)Nc2cccc(Cl)c2)[nH]c1=O | 19% (inactive) |
| COc1ccc(-c2noc(-c3cc(Cl)ccc3Cl)n2)cc1OC | -2.3% (inactive) |
| O=C(NC1CCCC1)C1CC(=O)N(C2CCCCCCC2)C1 (stereo not drawn) | -18% (inactive) |
| CCCn1c(C)nc2c(c1=O)c1nc3ccccc3nc1n2CCC1=CCCCC1 | -0.4% (inactive) |
| Clc1ccc(OCc2nc(-c3ccncc3)no2)c(Cl)c1 | -6.9% (inactive) |
| CC(=O)C1=C(O)C(=O)N(Cc2ccco2)C1c1ccccc1 (stereo not drawn) | -10.9% (inactive) |
| CCOc1ccc(S(=O)(=O)Nc2cccnc2)cc1 | -3.5% (inactive) |
| CCCCn1c(-c2nonc2NC(=O)c2ccccc2Cl)nc2ccccc21 | 69.4% (active) |
| COC(=O)C1=C(CSCc2ccco2)NC(=O)NC1c1cc(C)ccc1C (stereo not drawn) | -3.6% (inactive) |
| CCOC(=O)Cn1c(-c2nonc2NC(=O)c2ccccc2F)nc2ccccc21 | 41.5% (inactive) |
| Cc1ccccc1-n1c(N)cc(=O)[nH]c1=S | -2.2% (inactive) |
| CCOC(=O)c1ccc(NC(=O)CN2CCN(c3ccccc3)CC2)cc1 | 6% (inactive) |
| CCC(CC)C(=O)Nc1cc(NC(=O)C(CC)CC)cc(C(=O)O)c1 | -16.6% (inactive) |
| CCc1cc2c(N3CCN(c4nnc(CC)s4)CC3)ncnc2s1 | 15.2% (inactive) |
| O=C(CSc1nnc(Cc2cc(=O)[nH]c(=O)[nH]2)n1-c1ccccc1)N1CCCC1 | -9.2% (inactive) |
| CCn1c(Cc2ccc(OC)cc2)nnc1SCC(=O)Nc1nc2ccccc2s1 | -6% (inactive) |
| Cc1ccc(S(=O)(=O)C2(S(=O)(=O)c3ccc(C)cc3)CCCC2)cc1 | 54.6% (active) |

| SMILES | cytotoxicity |
| --- | --- |
| CC(=O)Nc1c2c3c(cccc3n(C)c1=O)C(=O)c1ccccc1-2 | -6.7% (inactive) |
| CCOC(=O)C(C)Oc1cccc2c(=O)n(CC(=O)Nc3ccc4c(c3)OCCO4)ccc12 (stereo not drawn) | 9.2% (inactive) |
| CCn1ncc(C2=NOC(C(=O)Nc3c(C)nn(Cc4ccc(F)cc4)c3C)C2)c1C (stereo not drawn) | 25.1% (inactive) |
| COCCN1C=C(C(=O)OC)C(c2ccc(OC)c(OC)c2)C(C(=O)OC)=C1 | -14.4% (inactive) |
| CN(Cc1ccccc1)C(=O)CSc1nnc(-c2ccco2)n1-c1ccccc1 | -10.3% (inactive) |
| O=c1n(Cc2ccccc2Cl)c2sc3c(c2c2ncnn12)CCCC3 | -20.8% (inactive) |
| CCN(CC)c1ccc(NC(=O)CN2CCN(CC(=O)Nc3ccc(F)cc3)CC2)cc1 | 4.2% (inactive) |
| Cc1cc(NC(=O)CCN2C(=O)c3ccccc3C2=O)no1 | -2.5% (inactive) |
| CC(C)N=c1cc2n(-c3ccc(Cl)cc3)c3ccccc3nc-2cc1Nc1ccc(Cl)cc1 | 83.5% (active) |
| CC1CCN(S(=O)(=O)c2ccc(NC(=O)Cn3nnc(-c4ccccc4)n3)cc2)CC1 | 3.7% (inactive) |
| CCCn1c(N)c(N(C)C)c(=O)n(CC(=O)Nc2ccc(OC(F)(F)F)cc2)c1=O | -2.7% (inactive) |
| CCCCNS(=O)(=O)c1ccc2nc(SCC(=O)Nc3sccc3C#N)[nH]c2c1 | 88.6% (active) |
| Cc1cc(C)n(-c2nc3c(c(=O)[nH]c(=O)n3C)n2CCc2ccccc2)n1 | 5.1% (inactive) |
| Cc1cccc(N2CCN(c3cccc(C)c3)C2c2cccnc2)c1 | 52.6% (active) |
| COC(=O)c1ccc(N2C(=O)CC(NCc3ccccc3)C2=O)cc1 (stereo not drawn) | -3% (inactive) |
| Cc1ccc2[nH]c(=O)c(CN(CCN3CCOCC3)C(=O)Nc3ccc(F)cc3)cc2c1 | 1.9% (inactive) |
| COc1ccc(CCN2C(=NC(=O)CCC(=O)O)SC3CS(=O)(=O)CC32)cc1OC (stereo not drawn) | -11% (inactive) |
| COCCn1c(SCC(=O)OCc2ccccc2)nc2c1c(=O)[nH]c(=O)n2C | -3.3% (inactive) |
| Cc1cccc(C)c1NC(=O)c1cc(S(=O)(=O)N2CCOCC2)ccc1F | -47.4% (inactive) |
| CCn1c(=O)cc(C(=O)OC)sc1=Nc1ccc(F)c(F)c1 | 17.4% (inactive) |
| Brc1ccc2[nH]ncc2c1 | -5.6% (inactive) |
| CC(=O)O[C@@]12CO[C@@H]1C[C@H](O)[C@@]1(C)C(=O)[C@H](O)C3=C(C)[C@@H](OC(=O)[C@H](O)[C@@H](NC(=O)OC(C)(C)C)c4ccccc4)C[C@](O)([C@@H](OC(=O)c4ccccc4)[C@H]21)C3(C)C | 51.5% (active) |
| O=C(O)c1ccccc1-c1ccccc1C(=O)NCc1ccco1 | 0.7% (inactive) |
